# According to PubChem BioAssay (NCATS):
# Inconclusive results are not listed. Activity calls are given as the source filed them. Unless noted, calls come from the whole dose curve.
# System: not listed separately
# Test: qHTS for Inhibitors of the Functional Ribonucleoprotein Complex (vRNP) of Lymphocytic Choriomeningitis Arenaviruses (LCMV): Viability assay - alamar blue signal for LCMV Primary Screen (AID 1347085; calls by dose curve; tested in HEK293 reporter line; note: nearly all actives have a fitted effect of over 80% in size)
# Details: alamar blue viability counter-screen, LCMV vRNP screen cells; series mostly up to 57.5 µM; activity change, negative = lower viability: at the top concentration
# % is set by controls: 0 for no effect and ±100 for the full control effect.
SMILES,"activity change, negative = lower viability",Potency
CSc1ccc(/C=C2/C(C)=C(CC(=O)O)c3cc(F)ccc32)cc1,0.152% (inactive),
C[N+]1(C)CCC(=C(c2ccccc2)c2ccccc2)CC1,4.18% (inactive),
CCC(=O)c1ccc2c(c1)N(CCCN(C)C)c1ccccc1S2,2.03% (inactive),
CC(C)(C)CC(=O)OCC(=O)[C@@]1(O)CC[C@H]2[C@@H]3CCC4=CC(=O)C=C[C@]4(C)[C@H]3[C@@H](O)C[C@@]21C,-0.389% (inactive),
C/C=C(/C(=C/C)c1ccc(OC(C)=O)cc1)c1ccc(OC(C)=O)cc1,4.87% (inactive),
O=C1OC2(c3ccc(O)cc3Oc3cc(O)ccc32)c2ccccc21,2.38% (inactive),
Cc1nnc(C(=O)NC(C)(C)c2nc(C(=O)NCc3ccc(F)cc3)c(O)c(=O)n2C)o1,,inactive
CCCCC(=O)O[C@]1(C(=O)CO)CC[C@H]2[C@@H]3CCC4=CC(=O)CC[C@]4(C)[C@H]3[C@@H](O)C[C@@]21C,-19% (inactive),
Cc1nc(C2CCCCC2)c(-c2ccc(S(N)(=O)=O)c(F)c2)o1,-3.24% (inactive),
CCc1ccc(C(=O)C(C)CN2CCCCC2)cc1 (stereo not given),19.8% (inactive),
CC(Cc1cccc(C(F)(F)F)c1)NCCOC(=O)c1ccccc1 (stereo not given),2.24% (inactive),
Cn1c(=O)c2c(ncn2CC2OCCO2)n(C)c1=O,3.8% (inactive),
Nc1ccncc1N,-6.5% (inactive),
NCCNC(=O)c1ccc(Cl)cn1,6.68% (inactive),
CCCCCCCC/C=C\CCCCCCCCN,-1.96% (inactive),
CCOc1ccc2nc(S(N)(=O)=O)sc2c1,-8.87% (inactive),
Nc1cc(C(F)(F)F)ccc1S,-2.75% (inactive),
Nc1ccn([C@H]2CC[C@@H](CO)O2)c(=O)n1,,inactive
CCCCC[C@H](O)C=C[C@H]1[C@H](O)CC(=O)[C@H]1CC=CCCCC(=O)O,4.64% (inactive),
COc1cc(NS(=O)(=O)c2ccc(N)cc2)ncn1,4.27% (inactive),

SMILES,"activity change, negative = lower viability",Potency
CN(Cc1cc(Br)cc(Br)c1N)C1CCCCC1,,inactive
COc1ccc(S(=O)(=O)N2c3ccc(Cl)cc3[C@@](O)(c3ccccc3Cl)[C@H]2C(=O)N2CCC[C@@H]2C(N)=O)cc1OC,-3.21% (inactive),
CC[C@H](c1ccc(O)cc1)[C@@H](CC)c1ccc(O)cc1,37.3% (inactive),
Clc1ccc2c(c1)CCc1cccnc1C2=C1CCNCC1,-149% (inactive),
CCC1(c2cnc[nH]2)Cc2ccccc2C1,9.56% (inactive),
Nc1c(CC(=O)O)cccc1C(=O)c1ccc(Br)cc1,8.41% (inactive),
O=S1(=O)OC(c2ccc(O)cc2)(c2ccc(O)cc2)c2ccccc21,-4.32% (inactive),
c1ccc(CN(CC2=NCCN2)c2ccccc2)cc1,0.569% (inactive),
C[C@@H](CN(C)C)CN1c2ccccc2Sc2ccccc21,-10.8% (inactive),
C/C(=C(/OCCOc1ccc(Cl)cc1)c1ccc(Cl)cc1Cl)n1ccnc1,10.6% (inactive),
Cc1ccc(O)cc1,0.547% (inactive),
CCC(CN)=C(c1ccccc1)c1ccccc1,-10.7% (inactive),
CCCCCOc1ccccc1/C(=C\SC)n1ccnc1,-63.6% (inactive),
O=C(CCCCC(=O)Nc1c(I)cc(I)c(C(=O)O)c1I)Nc1c(I)cc(I)c(C(=O)O)c1I,0.223% (inactive),
O=C(c1cc(O)c(O)c(O)c1)c1ccc(O)c(O)c1O,-4.2% (inactive),
CCc1oc2ccccc2c1C(=O)c1cc(Br)c(O)c(Br)c1,1.87% (inactive),
NC(N)=NCCC[C@H](N)C(=O)O,,inactive
CN1CCC(=C2c3ccccc3Sc3ccccc32)CC1,-15.2% (inactive),
O=C(OCC(COC(=O)c1cccnc1)(COC(=O)c1cccnc1)COC(=O)c1cccnc1)c1cccnc1,18.9% (inactive),
CC(=O)[C@@]1(O)CC[C@H]2[C@@H]3C[C@H](C)C4=CC(=O)CC[C@]4(C)[C@H]3CC[C@@]21C,0.143% (inactive),

# Molecular target: Nucleoprotein (Lymphocytic choriomeningitis virus (strain Armstrong)) (UniProt P09992)
# Test: qHTS for Inhibitors of the Functional Ribonucleoprotein Complex (vRNP) of Lymphocytic Choriomeningitis Arenaviruses (LCMV): LCMV Primary Screen - GLuc reporter signal (AID 1347086); note: nearly all actives have a fitted effect of over 70% in size
# Details: LCMV minigenome vRNP cell assay, Gaussia luciferase reporter; series mostly up to 57.5 µM; activity change, negative = inhibition: at the top concentration
# Sequence of Nucleoprotein (Lymphocytic choriomeningitis virus (strain Armstrong)) (P09992 whole entry, looked up): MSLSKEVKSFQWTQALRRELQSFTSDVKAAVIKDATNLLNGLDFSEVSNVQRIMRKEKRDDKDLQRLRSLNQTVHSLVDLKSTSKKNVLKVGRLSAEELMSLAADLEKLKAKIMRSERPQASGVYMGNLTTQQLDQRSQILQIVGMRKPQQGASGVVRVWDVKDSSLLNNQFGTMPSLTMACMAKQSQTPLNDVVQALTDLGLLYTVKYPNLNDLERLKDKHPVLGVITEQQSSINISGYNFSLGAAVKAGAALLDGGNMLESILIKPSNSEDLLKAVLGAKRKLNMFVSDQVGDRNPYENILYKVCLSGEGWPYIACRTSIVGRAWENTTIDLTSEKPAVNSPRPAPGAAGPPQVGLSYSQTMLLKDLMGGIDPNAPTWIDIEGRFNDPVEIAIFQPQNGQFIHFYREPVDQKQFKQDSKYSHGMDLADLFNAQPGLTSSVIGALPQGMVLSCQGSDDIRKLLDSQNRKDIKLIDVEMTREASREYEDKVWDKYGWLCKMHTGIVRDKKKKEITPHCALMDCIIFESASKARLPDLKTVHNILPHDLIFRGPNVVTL
SMILES,"activity change, negative = inhibition",Potency
CSc1ccc(/C=C2/C(C)=C(CC(=O)O)c3cc(F)ccc32)cc1,5.84% (inactive),
C[N+]1(C)CCC(=C(c2ccccc2)c2ccccc2)CC1,2.33% (inactive),
CCC(=O)c1ccc2c(c1)N(CCCN(C)C)c1ccccc1S2,15.9% (inactive),
CC(C)(C)CC(=O)OCC(=O)[C@@]1(O)CC[C@H]2[C@@H]3CCC4=CC(=O)C=C[C@]4(C)[C@H]3[C@@H](O)C[C@@]21C,3.07% (inactive),
C/C=C(/C(=C/C)c1ccc(OC(C)=O)cc1)c1ccc(OC(C)=O)cc1,-5.62% (inactive),
O=C1OC2(c3ccc(O)cc3Oc3cc(O)ccc32)c2ccccc21,-3.85% (inactive),
Cc1nnc(C(=O)NC(C)(C)c2nc(C(=O)NCc3ccc(F)cc3)c(O)c(=O)n2C)o1,,inactive
CCCCC(=O)O[C@]1(C(=O)CO)CC[C@H]2[C@@H]3CCC4=CC(=O)CC[C@]4(C)[C@H]3[C@@H](O)C[C@@]21C,29.1% (inactive),
Cc1nc(C2CCCCC2)c(-c2ccc(S(N)(=O)=O)c(F)c2)o1,-5.06% (inactive),
CCc1ccc(C(=O)C(C)CN2CCCCC2)cc1 (stereo not given),4.23% (inactive),
CC(Cc1cccc(C(F)(F)F)c1)NCCOC(=O)c1ccccc1 (stereo not given),8.45% (inactive),
Cn1c(=O)c2c(ncn2CC2OCCO2)n(C)c1=O,28.6% (inactive),
Nc1ccncc1N,-8.23% (inactive),
NCCNC(=O)c1ccc(Cl)cn1,5.08% (inactive),
CCCCCCCC/C=C\CCCCCCCCN,24.7% (inactive),
CCOc1ccc2nc(S(N)(=O)=O)sc2c1,-0.91% (inactive),
Nc1cc(C(F)(F)F)ccc1S,-16.7% (inactive),
Nc1ccn([C@H]2CC[C@@H](CO)O2)c(=O)n1,,inactive
CCCCC[C@H](O)C=C[C@H]1[C@H](O)CC(=O)[C@H]1CC=CCCCC(=O)O,3.62% (inactive),
COc1cc(NS(=O)(=O)c2ccc(N)cc2)ncn1,0.558% (inactive),

SMILES,"activity change, negative = inhibition",Potency
CN(Cc1cc(Br)cc(Br)c1N)C1CCCCC1,,inactive
COc1ccc(S(=O)(=O)N2c3ccc(Cl)cc3[C@@](O)(c3ccccc3Cl)[C@H]2C(=O)N2CCC[C@@H]2C(N)=O)cc1OC,6.32% (inactive),
CC[C@H](c1ccc(O)cc1)[C@@H](CC)c1ccc(O)cc1,7.69% (inactive),
Clc1ccc2c(c1)CCc1cccnc1C2=C1CCNCC1,-68.8% (inactive),
CCC1(c2cnc[nH]2)Cc2ccccc2C1,1.62% (inactive),
Nc1c(CC(=O)O)cccc1C(=O)c1ccc(Br)cc1,4.43% (inactive),
O=S1(=O)OC(c2ccc(O)cc2)(c2ccc(O)cc2)c2ccccc21,4.39% (inactive),
c1ccc(CN(CC2=NCCN2)c2ccccc2)cc1,16.8% (inactive),
C[C@@H](CN(C)C)CN1c2ccccc2Sc2ccccc21,-22.4% (inactive),
C/C(=C(/OCCOc1ccc(Cl)cc1)c1ccc(Cl)cc1Cl)n1ccnc1,3.47% (inactive),
Cc1ccc(O)cc1,24.3% (inactive),
CCC(CN)=C(c1ccccc1)c1ccccc1,-18.4% (inactive),
CCCCCOc1ccccc1/C(=C\SC)n1ccnc1,-64.2% (inactive),
O=C(CCCCC(=O)Nc1c(I)cc(I)c(C(=O)O)c1I)Nc1c(I)cc(I)c(C(=O)O)c1I,23.4% (inactive),
O=C(c1cc(O)c(O)c(O)c1)c1ccc(O)c(O)c1O,-0.971% (inactive),
CCc1oc2ccccc2c1C(=O)c1cc(Br)c(O)c(Br)c1,0.0296% (inactive),
NC(N)=NCCC[C@H](N)C(=O)O,,inactive
CN1CCC(=C2c3ccccc3Sc3ccccc32)CC1,-18.1% (inactive),
O=C(OCC(COC(=O)c1cccnc1)(COC(=O)c1cccnc1)COC(=O)c1cccnc1)c1cccnc1,18.6% (inactive),
CC(=O)[C@@]1(O)CC[C@H]2[C@@H]3C[C@H](C)C4=CC(=O)CC[C@]4(C)[C@H]3CC[C@@]21C,10% (inactive),
